Here are results for four molecules from PubChem BioAssay (EPA / NIEHS).

Holding throughout (conditions): mRNA level, 48 h; actives raise or lower the signal
Read-out in test [1]: Cytochrome P450 (CYP2B6), CYP2B6 (gene 1555)
In words: LTEA_HepaRG_CYP2B6: Life Technologies and Expression Analysis (LTEA) Assay for Cytochrome P450 (CYP2B6) using HepaRG (AID 2283481). Put shortly: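 Using 48 h treatment of HepaRG cells in serum-free induction medium, concentrations spanned half-log steps from 100 uM in 0.5% DMSO vehicle. CYP2B6 mRNA induction or loss is scored by qRT-PCR against DMSO.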

Read-out in test [2]: Cytochrome P450 2C19 (Homo sapiens) (UniProt P33261)
Put plainly: LTEA_HepaRG_CYP2C19: Life Technologies and Expression Analysis (LTEA) Assay for CYP2C19 using HepaRG (AID 2283482). Put shortly: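 Human HepaRG liver cells received test chemicals for 48 h (highest 100 uM, half-log dilutions in 0.5% DMSO). CYP2C19 mRNA induction or loss is read by multiplexed qRT-PCR and fitted in both directions versus vehicle.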

Read-out in test [3]: CYP2C8 (gene 1558)
Put plainly: LTEA_HepaRG_CYP2C8: Life Technologies and Expression Analysis (LTEA) Assay for CYP2C8 using HepaRG (AID 2283483). The procedure, abridged:
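CYP2C8 expression measured by TaqMan qRT-PCR and normalized to three housekeeping genes. HepaRG cultures were treated for 48 h with an eight-point half-log series topping at 100 uM, vehicle 0.5% DMSO, duplicates; fitted both directions against DMSO.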

Read-out in test [4]: CYP2C9 (gene 1559)
In words: LTEA_HepaRG_CYP2C9: Life Technologies and Expression Analysis (LTEA) Assay for CYP2C9 using HepaRG (AID 2283484). Put shortly: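 CYP2C9 transcript level, quantified by TaqMan qRT-PCR against three housekeeping genes, was fitted bidirectionally relative to 0.5% DMSO. HepaRG cultures were treated 48 h, in duplicate, at eight half-log concentrations topping at 100 uM.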

Read-out in test [5]: CYP2E1 (gene 1571)
In words: LTEA_HepaRG_CYP2E1: Life Technologies and Expression Analysis (LTEA) Assay for CYP2E1 using HepaRG (AID 2283485). Put shortly:
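Assay uses 48 h exposure of HepaRG hepatic cells, eight concentrations to 100 uM. Expression of CYP2E1 is quantified by TaqMan qRT-PCR with ACTB, GAPDH and POLR2A normalization; curves fitted in both directions relative to vehicle.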

Read-out in test [6]: CYP4A11 (gene 1579)
In words: LTEA_HepaRG_CYP4A11: Life Technologies and Expression Analysis (LTEA) Assay for CYP4A11 using HepaRG (AID 2283486). Put shortly:
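Readout is CYP4A11 mRNA induction or suppression (qRT-PCR, ACTB/GAPDH/POLR2A normalization) in human HepaRG cells after 48 h chemical treatment, concentrations to 100 uM in 0.5% DMSO, fitted bidirectionally against vehicle.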

Read-out in test [7]: Cytochrome P450 3A4 (Homo sapiens) (UniProt P08684)
Put plainly: LTEA_HepaRG_CYP3A4: Life Technologies and Expression Analysis (LTEA) Assay for CYP3A4 using HepaRG (AID 2283487). Put shortly:
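Differentiated HepaRG cells in serum-free induction medium exposed in duplicate for 48 h to 8 half-log concentrations up to 100 uM in 0.5% DMSO. CYP3A4 mRNA measured by qRT-PCR normalized to ACTB, GAPDH and POLR2A; bidirectional fit versus DMSO.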

Read-out in test [8]: DNA damage-inducible transcript 3 (DDIT3), DDIT3 (gene 1649)
Put plainly: LTEA_HepaRG_DDIT3: Life Technologies and Expression Analysis (LTEA) Assay for DNA damage-inducible transcript 3 (DDIT3) using HepaRG (AID 2283488). Put shortly: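 Eight-point concentration-response (100 uM highest, half-log dilutions) in HepaRG, 48 h, duplicate wells. Endpoint: qRT-PCR mRNA, normalized (ACTB, GAPDH, POLR2A), bidirectional fitting with DMSO as baseline.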

Read-out in test [9]: Pro-epidermal growth factor (Homo sapiens) (UniProt P01133)
Put plainly: LTEA_HepaRG_EGF: Life Technologies and Expression Analysis (LTEA) Assay for Epidermal growth factor (EGF) using HepaRG (AID 2283489). The procedure, abridged:
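EGF expression changes in human HepaRG cells are scored by bidirectional fitting relative to 0.5% DMSO controls. Chemicals are tested at eight half-log concentrations up to 100 uM for 48 h in serum-free induction medium.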

Read-out in test [10]: Early growth response protein 1 (EGR1) transcription factor, EGR1 (gene 1958)
Put plainly: LTEA_HepaRG_EGR1: Life Technologies and Expression Analysis (LTEA) Assay for Early growth response protein 1 (EGR1) transcription factor using HepaRG (AID 2283490). The procedure, abridged:
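EGR1 transcript levels quantified by qRT-PCR (Fluidigm arrays) against three housekeeping genes after 48 h chemical exposure of HepaRG cells. Eight-point half-log series topping at 100 uM, 0.5% DMSO vehicle, analyzed for gain or loss.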

Read-out in test [11]: Ezrin (EZR), EZR (gene 7430)
In words: LTEA_HepaRG_EZR: Life Technologies and Expression Analysis (LTEA) Assay for Ezrin (EZR) using HepaRG (AID 2283491). The procedure, abridged:
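Differentiated human HepaRG cells, 48 h after plating, were exposed in serum-free induction medium for 48 hours to eight half-log concentrations up to 100 uM in 0.5% DMSO. EZR mRNA was measured by TaqMan qRT-PCR, normalized to ACTB, GAPDH and POLR2A, and fitted bidirectionally against DMSO.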

Read-out in test [12]: Cytochrome P450 3A7 (Homo sapiens) (UniProt P24462)
Put plainly: LTEA_HepaRG_CYP3A7: Life Technologies and Expression Analysis (LTEA) Assay for CYP3A7 using HepaRG (AID 2283492). The procedure, abridged:
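Cells were thawed, plated, cultured 48 h, then treated for a further 48 h with chemicals (eight-point half-log series from 100 uM, 0.5% DMSO). RNA was isolated and CYP3A7 expression quantified by qRT-PCR normalised to ACTB, GAPDH and POLR2A.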

Read-out in test [13]: Fatty Acid-Binding Protein 1 (FABP1), FABP1 (gene 2168)
In words: LTEA_HepaRG_FABP1: Life Technologies and Expression Analysis (LTEA) Assay for Fatty Acid-Binding Protein 1 (FABP1) using HepaRG (AID 2283494). The procedure, abridged: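 FABP1 expression by TaqMan qRT-PCR, normalised to three housekeeping genes, in HepaRG cells after 48 h chemical treatment. Eight-point half-log series topping at 100 uM in 0.5% DMSO, duplicates; gain or loss fitted relative to vehicle.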

Read-out in test [14]: Cytochrome P450 4A22 (Homo sapiens) (UniProt Q5TCH4)
In words: LTEA_HepaRG_CYP4A22: Life Technologies and Expression Analysis (LTEA) Assay for Cytochrome P450 4A22 (CYP4A22) using HepaRG (AID 2283495). Put shortly: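 Cryopreserved HepaRG cells, plated and cultured 48 h, then switched to serum-free induction medium and treated 48 h (duplicates, up to 100 uM, half-log steps, 0.5% DMSO). Expression change of CYP4A22 was fitted bidirectionally against vehicle.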

Read-out in test [15]: Cytochrome P450 7A1 (Homo sapiens) (UniProt P22680)
In words: LTEA_HepaRG_CYP7A1: Life Technologies and Expression Analysis (LTEA) Assay for Cytochrome P450 7A1 (CYP7A1) using HepaRG (AID 2283496). The procedure, abridged:
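Using 0.5% DMSO as vehicle and baseline, chemicals were tested in duplicate over an 8-point range from 100 uM on HepaRG cells for 48 h; qRT-PCR signals were normalised to ACTB, GAPDH and POLR2A.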

Read-out in test [16]: Glutathione S-Transferase (GSTA2), GSTA2 (gene 2939)
Put plainly: LTEA_HepaRG_GSTA2: Life Technologies and Expression Analysis (LTEA) Assay for Glutathione S-Transferase (GSTA2) using HepaRG (AID 2283497). Put shortly: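 GSTA2 transcript levels came from Fluidigm TaqMan qRT-PCR normalized to three housekeeping genes, fitted in both directions against DMSO. HepaRG cultures received chemicals for 48 h in serum-free induction medium (0.5% DMSO), 8 half-log concentrations up to 100 uM, duplicate.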

Read-out in test [17]: Glutamate-cysteine ligase catalytic (GCLC), GCLC (gene 2729)
In words: LTEA_HepaRG_GCLC: Life Technologies and Expression Analysis (LTEA) Assay for Glutamate-cysteine ligase catalytic (GCLC) using HepaRG (AID 2283498). The procedure, abridged: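 Expression by TaqMan qRT-PCR, normalized to three housekeeping genes (ACTB, GAPDH, POLR2A), with up- or down-regulation fitted against DMSO. HepaRG cells dosed in duplicate for 48 h with 8 half-log concentrations up to 100 uM, vehicle 0.5% DMSO.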

Read-out in test [18]: growth arrest and DNA damage 45 (GADD45G), GADD45G (gene 10912)
In words: LTEA_HepaRG_GADD45G: Life Technologies and Expression Analysis (LTEA) Assay for growth arrest and DNA damage 45 (GADD45G) using HepaRG (AID 2283499). Put shortly: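 Human hepatic HepaRG line treated 48 h with chemicals (eight concentrations, half-log steps from 100 uM); transcript induction or repression of GADD45G scored by qRT-PCR versus DMSO vehicle.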

Read-out in test [19]: CYP3A5 (gene 1577)
In words: LTEA_HepaRG_CYP3A5: Life Technologies and Expression Analysis (LTEA) Assay for CYP3A5 using HepaRG (AID 2283493). Put shortly: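 Readout was CYP3A5 mRNA by qRT-PCR. HepaRG cultures were exposed for 48 h in serum-free induction medium to chemicals at up to 100 uM, and responses were fitted in both directions relative to DMSO vehicle.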

The source made the active and inactive calls. Rule for the calls: active = hit-call score of the fitted dose curve at least 0.9, where 1 is the maximum; inactive = score below 0.9.

Cytochrome P450 3A7 (Homo sapiens), sequence (P24462 whole entry, looked up): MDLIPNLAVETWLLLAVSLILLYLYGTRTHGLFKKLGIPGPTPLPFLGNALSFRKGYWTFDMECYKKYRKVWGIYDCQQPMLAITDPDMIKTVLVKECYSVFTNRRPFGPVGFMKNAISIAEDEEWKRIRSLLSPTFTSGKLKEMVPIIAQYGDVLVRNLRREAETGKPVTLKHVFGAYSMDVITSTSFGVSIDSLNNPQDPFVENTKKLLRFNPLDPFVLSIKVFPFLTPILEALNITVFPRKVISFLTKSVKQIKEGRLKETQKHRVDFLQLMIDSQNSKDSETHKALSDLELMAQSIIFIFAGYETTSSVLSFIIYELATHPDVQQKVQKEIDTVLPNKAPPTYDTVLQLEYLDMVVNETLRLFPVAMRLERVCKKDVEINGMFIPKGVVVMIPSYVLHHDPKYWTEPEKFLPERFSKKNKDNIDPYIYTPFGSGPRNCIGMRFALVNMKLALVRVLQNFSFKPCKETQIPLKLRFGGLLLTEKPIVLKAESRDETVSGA
Cytochrome P450 2C19 (Homo sapiens), sequence (P33261 whole entry, looked up): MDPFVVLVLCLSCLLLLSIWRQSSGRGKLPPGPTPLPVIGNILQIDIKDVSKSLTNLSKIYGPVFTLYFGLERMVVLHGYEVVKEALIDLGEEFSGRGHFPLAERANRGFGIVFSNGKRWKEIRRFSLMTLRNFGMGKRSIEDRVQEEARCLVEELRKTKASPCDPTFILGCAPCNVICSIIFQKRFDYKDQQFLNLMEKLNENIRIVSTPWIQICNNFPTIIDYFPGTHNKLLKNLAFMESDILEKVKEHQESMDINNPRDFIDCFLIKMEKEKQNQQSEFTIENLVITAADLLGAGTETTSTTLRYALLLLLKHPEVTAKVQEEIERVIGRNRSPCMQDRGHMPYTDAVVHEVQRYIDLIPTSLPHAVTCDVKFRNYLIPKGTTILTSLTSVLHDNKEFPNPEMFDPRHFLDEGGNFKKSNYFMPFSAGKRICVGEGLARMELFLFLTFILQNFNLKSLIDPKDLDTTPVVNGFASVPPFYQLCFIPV
Cytochrome P450 3A4 (Homo sapiens), sequence (P08684 whole entry, looked up): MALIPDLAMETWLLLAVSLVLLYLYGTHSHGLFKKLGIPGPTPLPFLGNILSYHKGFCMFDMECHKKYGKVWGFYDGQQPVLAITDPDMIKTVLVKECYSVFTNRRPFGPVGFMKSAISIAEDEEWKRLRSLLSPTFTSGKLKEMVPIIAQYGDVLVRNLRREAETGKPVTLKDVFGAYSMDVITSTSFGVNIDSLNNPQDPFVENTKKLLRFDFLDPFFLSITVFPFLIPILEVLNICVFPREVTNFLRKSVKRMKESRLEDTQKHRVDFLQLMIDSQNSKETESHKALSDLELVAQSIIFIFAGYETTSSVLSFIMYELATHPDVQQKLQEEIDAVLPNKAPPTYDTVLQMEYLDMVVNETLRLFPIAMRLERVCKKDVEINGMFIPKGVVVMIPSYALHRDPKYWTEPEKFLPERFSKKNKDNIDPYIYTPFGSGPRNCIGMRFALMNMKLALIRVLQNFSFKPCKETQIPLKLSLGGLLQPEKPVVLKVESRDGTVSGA

`CC(O)CCO` (stereo not drawn): the molecule was classed as inactive in test [1], in test [2], in test [3], in test [4], in test [5] and in test [6]. The call in test [7], in test [8], in test [9], in [10], in test [11] and in test [12] was inactive. Further, the molecule was called inactive in [13], in test [14], in test [15], in test [16], in test [17] and in [18].

For `CCC(C)c1ccc(O)cc1` (stereo not drawn), the molecule was called inactive in [1], in test [2], in test [3], in [4], in test [5] and in [6]. Also, the call in [7], in test [8], in test [9], in [10], in [11] and in test [12] was inactive. Moreover, the molecule was called inactive in test [13], in test [14], in [15], in test [16] and in test [18]. In addition, in test [17], the AC50 was 0.397 µM (active).

Consider `CCCCCCCCCCCCCN1CC(C)OC(C)C1` (stereo not drawn), for which the molecule was called inactive in test [1], in test [2], in test [3], in test [4], in test [5] and in test [6]. Moreover, the outcome in test [7], in test [8], in test [9], in test [10], in [11] and in test [12] was inactive. The call in [13], in test [14], in [15], in test [16], in test [17] and in [18] was inactive.

Consider `CCOC(=O)[C@]1(c2ccccc2)Oc2ccccc2[C@@H]1N`, for which the AC50 in test [1] was 81.9 µM (active); in [2], 78.2 µM (active); in test [4] it was 74.3 µM (active); in test [5], 75.2 µM (active); in test [6] it was 79.7 µM (active); in test [7], 80 µM (active). Besides, the AC50 in test [8] was 76.8 µM (active); in [9], 75.6 µM (active); in test [12], 85.4 µM (active); in test [13] it was 90.1 µM (active); in [14], 71.6 µM (active); in test [15] it was 90.5 µM (active). Also, the AC50 is 76.1 µM (active) in [16], 82.4 µM (active) in [17] and 87.9 µM (active) in test [18]. Moreover, the result in test [3], in test [10], in [11] and in test [19] was inactive.

As a reminder, the AC50 is the concentration giving half of the maximal activity seen.
